# Source: PubChem BioAssay (Tox21)
# Unmarked numbers belong to inactive results. Inconclusive results are not listed. A call without a number means that no potency is given here. Active and inactive are the calls of the source. Calls come from the whole dose curve; as a rule, active = well fitted curve in the direction sought with a large enough effect in the repeat runs; inconclusive = weak or mixed curves; inactive = no such curve, though single readings can be large; an effect the other way counts as inactive or inconclusive.
# What was measured:
# [1] = qHTS RealTime-Glo MT Cell Viability Assay in HEK293 cells - 16 hour (AID 1224872); note: top concentration of the series differs between compounds; nearly all actives have a fitted effect of over 50% in size
# Method in brief: (§1)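 Cells + reagent dispensed (600 cells/well, HEK293) → 5 h at 37 C/5% CO2 → 23 nL compound in DMSO pinned → 40 h at 37 C → luminescence read at 0, 8, 16, 24, 32, 40 h.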
# [2] = qHTS RealTime-Glo MT Cell Viability Assay in HepG2 cells - 8 hour (AID 1224873); note: nearly all actives have a fitted effect of over 55% in size
# Method in brief: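 HepG2 cells (600/well) mixed with RealTime-Glo MT reagent, settled 5 h at 37 C/5% CO2 before compound addition. Nonlytic NanoLuc luminescence from viable-cell prosubstrate reduction read repeatedly during 40 h treatment at 37 C.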
# [3] = qHTS RealTime-Glo MT Cell Viability Assay in HEK293 cells - 40 hour (AID 1224874); settings: RealTime-Glo luminescence; max response: active compounds read low; note: nearly all actives have a fitted effect of over 50% in size
# Method in brief: (§2)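 Luminescence readout at each listed time point; HEK293, 600 cells/well, RealTime-Glo MT reagent added with cells; compounds pinned (23 nL in DMSO) after 5 h at 37 C; continuous culture at 37 C.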
# [4] = A CellTox Green Cytotoxicity Assay to monitor cytotoxicity in HEK293 cells - 24 hour (AID 1224875); note: series mostly up to about 77 µM; nearly all actives have a fitted effect of over 45% in size
# Method in brief: (§3)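 Read-out: fluorescence of a cell-impermeant cyanine dye staining DNA of dead cells, proportional to cytotoxicity. HEK293, 600 cells/well with reagent, compound (23 nL DMSO) added after 5 h; reads at 0, 8, 16, 24, 32, 40 h.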
# [5] = A CellTox Green Cytotoxicity Assay to monitor cytotoxicity in HepG2 cells - 16 hour (AID 1224876); note: nearly all actives have a fitted effect of over 45% in size
# Method in brief: (§4)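 HepG2, 600 cells/well premixed w/ CellTox Green; 5 h settle, 37 C/5% CO2; pintool cpd add (DMSO); 37 C, 40 h; fluorescence read at 0, 8, 16, 24, 32, 40 h.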
# [6] = qHTS RealTime-Glo MT Cell Viability Assay in HepG2 cells - 32 hour (AID 1224877); note: nearly all actives have a fitted effect of over 55% in size
# Method in brief: (§5)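 Real-time, nonlytic viability: 600 HepG2 cells/well mixed with NanoLuc enzyme plus prosubstrate; 5 h settle, compound (DMSO) added by pintool; luminescence monitored over 40 h at 37 C.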
# [7] = A CellTox Green Cytotoxicity Assay to monitor cytotoxicity in HepG2 cells - 24 hour (AID 1224878); note: nearly all actives have a fitted effect of over 45% in size; note: potency is the fitted concentration of half-maximal effect
# Method in brief: as §4
# [8] = A CellTox Green Cytotoxicity Assay to monitor cytotoxicity in HepG2 cells - 40 hour (AID 1224879); note: nearly all actives have a fitted effect of over 40% in size; note: potency is the fitted concentration of half-maximal effect
# Method in brief: as §4
# [9] = qHTS RealTime-Glo MT Cell Viability Assay in HEK293 cells - 0 hour (AID 1224880); note: top concentration of the series differs between compounds; nearly all actives have a fitted effect of over 45% in size
# Method in brief: as §2
# [10] = A CellTox Green Cytotoxicity Assay to monitor cytotoxicity in HEK293 cells - 32 hour (AID 1224881); note: nearly all actives have a fitted effect of over 40% in size
# Method in brief: as §3
# [11] = A CellTox Green Cytotoxicity Assay to monitor cytotoxicity in HepG2 cells - 0 hour (AID 1224882); note: nearly all actives have a fitted effect of over 35% in size
# Method in brief: as §4
# [12] = A CellTox Green Cytotoxicity Assay to monitor cytotoxicity in HepG2 cells - 32 hour (AID 1224883); note: nearly all actives have a fitted effect of over 50% in size; note: potency is the fitted concentration of half-maximal effect
# Method in brief: as §4
# [13] = A CellTox Green Cytotoxicity Assay to monitor cytotoxicity in HEK293 cells - 8 hour (AID 1224884); note: nearly all actives have a fitted effect of over 35% in size
# Method in brief: as §3
# [14] = qHTS RealTime-Glo MT Cell Viability Assay in HepG2 cells - 16 hour (AID 1224885); note: nearly all actives have a fitted effect of over 50% in size
# Method in brief: as §5
# [15] = qHTS RealTime-Glo MT Cell Viability Assay in HEK293 cells - 24 hour (AID 1224886)
# Method in brief: as §1
# [16] = qHTS RealTime-Glo MT Cell Viability Assay in HEK293 cells - 8 hour (AID 1224887)
# Method in brief: as §2
# [17] = A CellTox Green Cytotoxicity Assay to monitor cytotoxicity in HEK293 cells - 16 hour (AID 1224888); note: nearly all actives have a fitted effect of over 35% in size
# Method in brief: as §3
# [18] = qHTS RealTime-Glo MT Cell Viability Assay in HepG2 cells - 0 hour (AID 1224889); note: nearly all actives have a fitted effect of over 50% in size
# Method in brief: as §5
# [19] = A CellTox Green Cytotoxicity Assay to monitor cytotoxicity in HepG2 cells - 8 hour (AID 1224890); note: nearly all actives have a fitted effect of over 45% in size
# Method in brief: as §4
# [20] = qHTS assay to identify small molecule antagonists of the estrogen receptor alpha (ER-alpha) signaling pathway using the BG1 cell line in the presence of 0.1 nM 17-beta-estradiol - cell viability counter screen (AID 1259241); note: nearly all actives have a fitted effect of over 40% in size
# Method in brief: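 Estradiol-stimulated (0.1 nM) VM7Luc4E2 cells exposed to compounds 22 hr; viability measured by fluorescence of cleaved CellTiter-Fluor substrate after 30 min.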
structure (smiles),measurement,setting,value
COC(=O)[C@@H]1CC2=CC(=O)CC[C@]2(C)[C@@]23O[C@@H]2C[C@@]2(C)[C@@H](CC[C@@]24CCC(=O)O4)[C@H]13,Potency,[1],inactive
same,Potency,[2],inactive
same,max response,[3],1.85%
same,Potency,[4],inactive
same,Potency,[5],inactive
same,Potency,[6],inactive
same,Potency,[7],inactive
same,Potency,[8],inactive
same,Potency,[9],inactive
same,Potency,[10],inactive
same,Potency,[11],inactive
same,Potency,[12],inactive
same,Potency,[13],inactive
same,Potency,[14],inactive
same,Potency,[15],inactive
same,Potency,[16],inactive
same,Potency,[17],inactive
same,Potency,[18],inactive
same,Potency,[19],inactive
same,Potency,[20],inactive
CCCC(=O)O[C@]1(C(=O)COC(=O)CC)CC[C@H]2[C@@H]3CCC4=CC(=O)CC[C@]4(C)[C@H]3[C@@H](O)C[C@@]21C,"activity change, negative = cytotoxicity",[1],5.42% [at 15.8 µM]
same,"viability change, negative = cytotoxic",[2],4.81% [at 15.8 µM]
same,max response,[3],4.99%
same,activity change,[4],"-15.7% [at 15.8 µM, active compounds read high]"
same,cytotoxicity increase,[5],-6.66% [at 15.8 µM]
same,"activity change, negative = cytotoxic",[6],2.32% [at 15.8 µM]
same,cytotoxicity,[7],-8.51% [at 15.8 µM]
same,cytotoxicity increase,[8],-7.71% [at 15.8 µM]
same,"activity change, negative = cytotoxicity",[9],0.536% [at 15.8 µM]
same,cytotoxicity increase,[10],-18.3% [at 15.8 µM]
same,cytotoxicity,[11],-8.79% [at 15.8 µM]
same,cytotoxicity increase,[12],-8.25% [at 15.8 µM]
same,cytotoxicity increase,[13],-4.08% [at 15.8 µM]
same,"activity change, negative = cytotoxic",[14],1.6% [at 15.8 µM]
same,"activity change, negative = cytotoxicity",[15],2.56% [at 15.8 µM]
same,"activity change, negative = cytotoxicity",[16],0.511% [at 15.8 µM]
same,activity change,[17],"-13.4% [at 15.8 µM, active compounds read high]"
same,"activity change, negative = cytotoxicity",[18],-13.7% [at 15.8 µM]
same,cytotoxicity increase,[19],-2.4% [at 15.8 µM]
C=CC(=O)NCOCC(C)C,Potency,[1],inactive
same,Potency,[2],inactive
same,max response,[3],-14%
same,Potency,[4],inactive
same,Potency,[5],inactive
same,Potency,[6],inactive
same,Potency,[7],inactive
same,Potency,[8],inactive
same,Potency,[9],inactive
same,Potency,[10],inactive
same,Potency,[11],inactive
same,Potency,[12],inactive
same,Potency,[13],inactive
same,Potency,[14],inactive
same,Potency,[15],inactive
same,Potency,[16],inactive
same,Potency,[17],inactive
same,Potency,[18],inactive
same,Potency,[19],inactive
same,Potency,[20],inactive
CCn1nc(C)c2c1C(=O)NCC(c1ccc(O)cc1)=N2,Potency,[1],inactive
same,Potency,[2],inactive
same,max response,[3],0.626%
same,Potency,[4],inactive
same,Potency,[5],inactive
same,Potency,[6],inactive
same,Potency,[7],inactive
same,Potency,[8],inactive
same,Potency,[9],inactive
same,Potency,[10],inactive
same,Potency,[11],inactive
same,Potency,[12],inactive
same,Potency,[13],inactive
same,Potency,[14],inactive
same,Potency,[15],inactive
same,Potency,[16],inactive
same,Potency,[17],inactive
same,Potency,[18],inactive
same,Potency,[19],inactive
same,Potency,[20],inactive
Cc1cc(O)c2c(O)c3c(O)cccc3cc2c1,Potency,[1],inactive
same,Potency,[2],inactive
same,max response,[3],-16.2%
same,Potency,[4],inactive
same,Potency,[5],inactive
same,Potency,[6],inactive
same,Potency,[7],inactive
same,Potency,[8],inactive
same,Potency,[9],inactive
same,Potency,[10],inactive
same,Potency,[11],inactive
same,Potency,[12],inactive
same,Potency,[13],inactive
same,Potency,[14],inactive
same,Potency,[17],inactive
same,Potency,[18],inactive
same,Potency,[19],inactive
CO/N=C1\CN(c2nc3c(cc2F)c(=O)c(C(=O)O)cn3C2CC2)CC1CN (centres undefined),Potency,[1],inactive
same,Potency,[2],inactive
same,max response,[3],8.45%
same,Potency,[4],inactive
same,Potency,[5],inactive
same,Potency,[6],inactive
same,Potency,[7],inactive
same,Potency,[8],inactive
same,Potency,[9],inactive
same,Potency,[10],inactive
same,Potency,[11],inactive
same,Potency,[12],inactive
same,Potency,[13],inactive
same,Potency,[14],inactive
same,Potency,[15],inactive
same,Potency,[16],inactive
same,Potency,[17],inactive
same,Potency,[18],inactive
same,Potency,[19],inactive
same,Potency,[20],inactive
CC1CN(c2cc3c(cc2F)c(=O)c(C(=O)O)cn3-c2ccc(F)cc2F)CCN1 (centres undefined),"activity change, negative = cytotoxicity",[1],6.7% [at 6.97 µM]
same,"viability change, negative = cytotoxic",[2],1.58% [at 6.97 µM]
same,max response,[3],2.82%
same,activity change,[4],"-1.61% [at 6.97 µM, active compounds read high]"
same,cytotoxicity increase,[5],0.798% [at 6.97 µM]
same,"activity change, negative = cytotoxic",[6],0.449% [at 6.97 µM]
same,cytotoxicity,[7],-0.333% [at 6.97 µM]
same,cytotoxicity increase,[8],1.74% [at 6.97 µM]
same,"activity change, negative = cytotoxicity",[9],15.1% [at 6.97 µM]
same,cytotoxicity increase,[10],-2.92% [at 6.97 µM]
same,cytotoxicity,[11],5.97% [at 6.97 µM]
same,cytotoxicity increase,[12],0.181% [at 6.97 µM]
same,cytotoxicity increase,[13],1.21% [at 6.97 µM]
same,"activity change, negative = cytotoxic",[14],2.01% [at 6.97 µM]
same,"activity change, negative = cytotoxicity",[15],6.23% [at 6.97 µM]
same,"activity change, negative = cytotoxicity",[16],7.56% [at 6.97 µM]
same,activity change,[17],"-0.883% [at 6.97 µM, active compounds read high]"
same,"activity change, negative = cytotoxicity",[18],-3.32% [at 6.97 µM]
same,cytotoxicity increase,[19],-0.506% [at 6.97 µM]
same,"activity change, negative = cytotoxicity",[20],6.15% [at 8.39 µM]
Cc1cc(C(=C2C=CC(=Nc3ccc(S(=O)(=O)O)cc3S(=O)(=O)O)C=C2)c2ccc(Nc3ccc(S(=O)(=O)O)cc3)cc2)ccc1N,Potency,[1],inactive
same,Potency,[2],inactive
same,max response,[3],-3.61%
same,Potency,[4],inactive
same,Potency,[5],inactive
same,Potency,[6],inactive
same,Potency,[7],inactive
same,Potency,[8],inactive
same,Potency,[9],inactive
same,Potency,[10],inactive
same,Potency,[11],inactive
same,Potency,[12],inactive
same,Potency,[13],inactive
same,Potency,[14],inactive
same,Potency,[15],inactive
same,Potency,[16],inactive
same,Potency,[17],inactive
same,Potency,[19],inactive
Cn1c(=O)c2c(ncn2CC(=O)O)n(C)c1=O,Potency,[1],inactive
same,Potency,[2],inactive
same,max response,[3],1.42%
same,Potency,[4],inactive
same,Potency,[5],inactive
same,Potency,[6],inactive
same,Potency,[7],inactive
same,Potency,[8],inactive
same,Potency,[9],inactive
same,Potency,[10],inactive
same,Potency,[11],inactive
same,Potency,[12],inactive
same,Potency,[13],inactive
same,Potency,[14],inactive
same,Potency,[15],inactive
same,Potency,[16],inactive
same,Potency,[17],inactive
same,Potency,[18],inactive
same,Potency,[19],inactive
same,Potency,[20],inactive
Cc1ccc(S)cc1,Potency,[1],inactive
same,Potency,[2],inactive
same,max response,[3],4.48%
same,Potency,[4],inactive
same,Potency,[5],inactive
same,Potency,[6],inactive
same,Potency,[7],17.4 µM (active)
same,Potency,[8],17.4 µM (active)
same,Potency,[9],inactive
same,Potency,[10],inactive
same,Potency,[11],inactive
same,Potency,[12],17.4 µM (active)
same,Potency,[13],inactive
same,Potency,[14],inactive
same,Potency,[15],inactive
same,Potency,[16],inactive
same,Potency,[17],inactive
same,Potency,[18],inactive
same,Potency,[19],inactive
same,Potency,[20],inactive
